In PubChem BioAssay AID1159580 (chemical genetic matrix, 2015):
Values joined by “and” are separate entries in the source; they are usually repeats but may differ in a detail not shown here. Equal values may be shown once. Among all 5,500 compounds or so, about 2,000 (36%) were called active. Roughly 18% stayed inconclusive and do not appear here. No stated cut-off is given here; in the data, active means normalized growth mostly below about 0.91 (no sharp cut-off); inconclusive means no clear call, values can overlap the other calls; inactive means mostly above about 0.92. The list shows a part of the results.

Assay: chemical genetic growth profiling, strain panel (AID 1159580);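 further: tested at 20 µM; growth read once vehicle control cultures reached saturation at 30 °C; 1 = growth at the plate median or of vehicle wells; lower values mean less growth of the strain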
Settings: S. cerevisiae deletion strains, growth OD

Measured: normalized growth

N#Cc1ccc2c(c1)N(CCCN1CCC(O)CC1)c1ccccc1S2
active: locus YDR392W, strain spt3, active compounds read low 0.72
inactive: locus YAL013W, strain DEP1, active compounds read low 1 | locus YAL021C, strain ccr4, active compounds read low 1.01 | locus YAL026C, strain drs2, active compounds read low 0.99 | locus YAL030W, strain snc1, active compounds read low 0.999 | locus YBL061C, strain skt5, active compounds read low 0.984 | locus YBR009C, strain hhf1, active compounds read low 0.953 | locus YBR021W, strain FUR4, active compounds read low 1 | locus YBR023C, strain chs3, active compounds read low 0.982 | locus YBR171W, strain sec66, active compounds read low 1 | locus YBR229C, strain ROT2, active compounds read low 1.02 | locus YBR231C, strain swc5, active compounds read low 0.994 | locus YBR279W, strain paf1, active compounds read low 0.987 | locus YCL011C, strain gbp2, active compounds read low 0.989 | locus YCL016C, strain dcc1, active compounds read low 0.987 | locus YCL029C, strain bik1, active compounds read low 1.03 | locus YCL061C, strain MRC1, active compounds read low 0.992 | locus YCL069W, strain vba3, active compounds read low 0.993 | locus YCR088W, strain abp1, active compounds read low 0.996 | locus YDL005C, strain med2, active compounds read low 0.991 | locus YDL035C, strain GPR1, active compounds read low 1.01 | locus YDL040C, strain nat1, active compounds read low 0.975 | locus YDL074C, strain BRE1, active compounds read low 1 | locus YDL101C, strain DUN1, active compounds read low 1 | locus YDL134C, strain PPH21, active compounds read low 1.01 | locus YDL185W, strain tfp1, active compounds read low 1.03 | locus YDL192W, strain arf1, active compounds read low 1.03 | locus YDR001C, strain nth1, active compounds read low 0.992 | locus YDR069C, strain doa4, active compounds read low 0.995 | locus YDR101C, strain arx1, active compounds read low 1.01 | locus YDR137W, strain rgp1, active compounds read low 1.02 | locus YDR150W, strain NUM1, active compounds read low 0.999 | locus YDR159W, strain sac3, active compounds read low 0.979 | locus YDR162C, strain NBP2, active compounds read low 1.02 | locus YDR195W, strain ref2 1 | locus YDR297W, strain sur2, active compounds read low 0.99 | locus YDR318W, strain mcm21, active compounds read low 1.02 | locus YDR334W, strain swr1, active compounds read low 0.996 | locus YDR335W, strain msn5, active compounds read low 0.996 | locus YDR388W, active compounds read low 1.03 | locus YDR502C, strain sam2, active compounds read low 1.01 | locus YEL003W, strain gim4, active compounds read low 1 | locus YEL037C, strain rad23, active compounds read low 0.996 | locus YEL061C, strain CIN8 (second series), active compounds read low 0.994 | locus YEL061C, strain CIN8, active compounds read low 1 | locus YER015W, strain faa2, active compounds read low 1 | locus YER016W, strain bim1, active compounds read low 0.996 | locus YER110C, active compounds read low 1.02 | locus YER111C, strain swi4, active compounds read low 0.984 | locus YER155C, strain BEM2 (second series), active compounds read low 0.912 | locus YER155C, strain BEM2, active compounds read low 1 | locus YER167W, strain BCK2, active compounds read low 1.01 | locus YFR010W, strain ubp6, active compounds read low 0.999 | locus YGL078C, strain dbp3, active compounds read low 1.01 | locus YGL086W, strain mad1, active compounds read low 1.02 | locus YGL167C, strain pmr1, active compounds read low 0.995 | locus YGL173C, strain kem1, active compounds read low 0.991 | locus YGL227W, strain vid30, active compounds read low 0.996 | locus YGL240W, strain doc1, active compounds read low 0.97 | locus YGL248W, strain PDE1, active compounds read low 1.01 | locus YGL253W, strain hxk2, active compounds read low 0.991 | locus YGR078C, strain PAC10, active compounds read low 0.998 | locus YGR135W, strain pre9, active compounds read low 1.01 | locus YGR229C, strain SMI1, active compounds read low 1 | locus YGR252W, strain gcn5, active compounds read low 1.01 | locus YHR013C, strain ard1, active compounds read low 0.897 | locus YHR027C, strain rpn1, active compounds read low 0.997 | locus YHR030C, strain SLT2, active compounds read low 1.01 and 1.03 | locus YHR079C, strain IRE1 (second series), active compounds read low 1.02 | locus YHR079C, strain IRE1, active compounds read low 1.04 | locus YHR094C, strain hxt1, active compounds read low 1.02 | locus YHR129C, strain ARP1, active compounds read low 1 | locus YHR142W, strain chs7, active compounds read low 0.997 | locus YHR200W, strain rpn10, active compounds read low 1.02 | locus YIL066C, strain RNR3, active compounds read low 1.01 | locus YIL073C, strain SPO22, active compounds read low 1.03 | locus YIL125W, strain kgd1, active compounds read low 1.03 | locus YIR030C, strain dcg1, active compounds read low 1.03 | locus YJL092W, strain hpr5, active compounds read low 1 | locus YJL095W, strain BCK1 (second series), active compounds read low 0.988 | locus YJL095W, strain BCK1, active compounds read low 0.983 and 1.04 | locus YJL115W, strain asf1, active compounds read low 0.994 | locus YJL129C, strain trk1, active compounds read low 0.994 | locus YJL134W, strain LCB3, active compounds read low 1 | locus YJL154C, strain vps35, active compounds read low 0.987 | locus YJL164C, strain tpk1, active compounds read low 0.992 | locus YJL166W, strain qcr8, active compounds read low 0.997 | locus YJL168C, strain set2, active compounds read low 1.02 | locus YJL187C, strain SWE1 (second series), active compounds read low 1.01 | locus YJL187C, strain SWE1, active compounds read low 0.998 | locus YJR043C, strain POL32, active compounds read low 1.01 | locus YJR066W, strain TOR1, active compounds read low 0.955
